In the library only some 1.4% were active in any assay of this set; here they are far more common.
BH1578 lux ind = inducers of Vibrio cholerae quorum light production without autoinducers | V. cholerae BH1578 lux reporter, luminescence, 6 h | actives 0.16% (n = 350,000) | activation, % at 18.7 µM; in the data active means activation mostly above about 9.7%, no sharp cut-off; inconclusive means no clear call, values can overlap the other calls; inactive means mostly below about 3.7%
PrP 5UTR inh = suppresses PrP 5' UTR mRNA reporter expression | cell-based PrP 5' UTR mRNA reporter, plate reader | inhibition, % (concentration not given with the values) | actives 0.35% (n = 340,000) | AID 488862; in the data active means inhibition above about 52%; further: 0 = median of the neutral control wells
FadD28 binding = M. tuberculosis FadD28 bisubstrate binding inhibition; actives 0.22% (n = 360,000); AID 588549; inhibition, % at 12.5 µM; FadD28 bisubstrate probe binding, fluorescence polarization; in the data active means inhibition above about 8.5%, passing the limit was not always enough; inconclusive means no clear call, values can overlap the other calls
SSB-PriA inh = K. pneumoniae PriA-SSBct interaction inhibition | actives 0.6% (n = 430,000) | inhibition, % at 33 µM | AlphaScreen SSBct-PriA binding, biotinylated peptide; in the data active means inhibition mostly above about 37%, no sharp cut-off; inactive means mostly below about 20%;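 further: plate controls were negative control peptide for no effect and reference peptide for full effect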
PrPC TRFRET = reduces human prion protein on the cell surface; actives 0.43% (n = 370,000); inhibition, % at 13.8 µM; cell surface PrPC, TR-FRET read-out; P04156; in the data active means inhibition above about 24%; further: 0% = median of the test wells and 100% = reference compound wells
An asterisk follows results filed as active; i = inactive; ? = inconclusive; · = no result shown; ! = not active in a repeat.

SMILES | BH1578 lux ind | PrP 5UTR inh | FadD28 binding | SSB-PriA inh | PrPC TRFRET
CN(C)CCCNc1cc(O)c2ncccc2c1 | i | -9 | 0 | 48* | -56
COc1cc2c(c(OC)c1OC)-c1ccc(OC)c(=O)cc1C(NC(C)=O)CC2 (stereo unspecified) | i | 63* | -4 | 6 | 2
O=C(O)c1ccc(C2CCCC2)cn1 | · | · | · | 100* | ·
COc1ccc(-c2csc(/C(C#N)=C/Nc3ccc(Br)cc3C)n2)cc1OC | · | · | · | 1 | ·
COc1ccc(-c2cn3c(CCC(=O)Nc4ccc5c(c4)OCO5)csc3n2)cc1 | · | · | · | 38* | ·
Cc1ccccc1Nc1ccc([N+](=O)[O-])c2nonc12 | · | · | · | 76 | ·
CN(C)c1ccc(Cc2cc3c(O)ccc(O)c3cc(Cc3ccc(N(C)C)cc3)c2=O)cc1 | -1 | -7 | 11* | 14 | -7
Cc1ccc(-n2ccnc2N2CCN(C(=O)c3c(F)cccc3Cl)CC2)cc1 | · | · | · | 62* | ·
COc1ccc(Nc2cccc3ccccc23)cc1 | i | -43 | 4 | 50* | 2
COc1ccc2ccccc2c1C1C=C(c2ccccc2)NC(=S)N1 (stereo unspecified) | · | · | · | 36* | ·
COc1ccc(-c2nc(-c3ccc(NC(=O)c4ccncc4)cc3)no2)cc1OC | 0 | -20 | -4 | -4 | ·
NNc1nccc(Nc2ccccc2C(=O)O)n1 | i | -15 | 0 | 59* | -4
CCC(=O)Nc1nc(C)c(-c2csc(Nc3cccc(C(=O)O)c3)n2)s1 | -1 | -3 | 4 | 2 | -7
CCOC(=O)C1C(c2ccc(C)o2)NC(=O)NC1(O)C(F)(F)F (stereo unspecified) | -2 | 2 | 0 | 43*! | 0
CCCCCOc1ccc(/C=C(/C#N)C(=O)Nc2ccccc2)cc1 | · | · | · | 2 | ·
O=C(c1cc(-n2cccc2)ccn1)N1CCN(C/C=C/c2ccccc2)CC1 | · | · | · | -10 | ·
CC1CCN(c2oc(Cc3cccc4ccccc34)nc2C#N)CC1 | · | -7 | 3 | 56* | 0
Cc1ccc(-n2ncc3c(=O)[nH]c(SCC(=O)N4CCC(C)CC4)nc32)cc1C | 0 | -12 | -3 | 86* | 2
CCOc1ncccc1C(=O)Nc1ccc2c(c1)CCCN2S(=O)(=O)CC | · | · | · | 38* | ·
O=[N+]([O-])c1cc(C=NN2CCCCC2)ccc1Cl | · | · | · | 43* | ·
COc1cc(/C=C2/C(=O)NN(c3ccc(C)c(Cl)c3)C2=O)cc([N+](=O)[O-])c1O | 0 | -6 | 30* | -5 | -4
COc1ccc2nc(Nc3ccc4nc(C)sc4c3)sc2c1 | · | · | · | 16 | ·
CCCCCCCCCCCCCCCC(=O)OC(CC(=O)O)C[N+](C)(C)C (stereo unspecified) | -1 | -55 | 17* | -22 | -5
CCN1CCN(Cc2ccc(NC(=O)c3ccc(C)c(NC(=O)C(=O)c4c[nH]c5ccccc45)c3)cc2C(F)(F)F)CC1 | 0 | 35 | 55*! | 37 | -8
Cc1ccc(-n2ccnc2N2CCN(C(=O)c3c(F)cccc3F)CC2)cc1 | · | · | · | 78* | ·
SMILES | BH1578 lux ind | PrP 5UTR inh | FadD28 binding | SSB-PriA inh | PrPC TRFRET
N#Cc1nc(COc2ccc(F)cc2)oc1N1CCCC1 | · | 4 | -3 | 25 | 2
CCN(CC)c1ccc(/C=N/Nc2ccc(C)cc2)c(O)c1 | 0 | -24 | -3 | · | 25*
O=C(CN1C(=O)c2ccccc2C1=O)N(CCO)Cc1ccccc1 | -1 | -8 | 22* | 0 | -8
COc1ccc(Br)c(C(=O)NCC[C@H](O)c2ccco2)c1 | · | · | · | -7 | ·
CCCCNc1c([N+](=O)[O-])cc(C)cc1[N+](=O)[O-] | -5 | -28 | -4 | 76* | -1
CCOC(=O)c1cnc(-n2[nH]c(C)c(Cc3ccccc3)c2=O)[nH]c1=O | i | -5 | -2 | 84* | -4
O=C(O)c1cc(-c2ccc(/C=C3/SC(=S)N(Cc4ccccc4)C3=O)o2)ccc1Cl | 0 | -20 | 28* | 5 | -6
Cc1ccc(/C=C/S(=O)(=O)NCC(C)(O)C2CC2)cc1 (stereo unspecified) | · | · | · | -9 | ·
COc1ccc(C(=O)Oc2ccc(/C=N/Nc3ccc(Cl)c(C(=O)O)c3)cc2OC)cc1 | 0 | -13 | 9.5* | · | -8
CC(=O)c1sc(NC(=O)C2COc3ccccc3O2)nc1C (stereo unspecified) | -1 | 32 | -1 | -3 | 41*
O=C(CSc1ncc(-c2ccccc2)[nH]1)N1CCCc2ccccc21 | · | · | · | 39* | ·
O=C(COC(=O)Cc1ccccc1)Nc1nnc(-c2ccccc2)o1 | i | 0 | 1 | -3 | 2
O=C(c1ccc(CSCc2ccccc2F)o1)N1CCN(c2ccc(N3CCOCC3)nn2)CC1 | 0 | -2 | -1 | 96* | -7
Clc1cccc(NN=Cc2ccc(N3CCOCC3)cc2)c1 | · | · | · | -5 | ·
Clc1ccc(-c2nnc3sc(-c4ccccn4)nn23)cc1 | · | · | · | 48 | ·
CC(C)(C)c1ccc(OCCNC(=O)c2ncn[nH]2)cc1 | i | -5 | -9 | 57* | 2
CN(C)c1ccc(C(C[N+](=O)[O-])c2c(N)n(C)c(=O)n(C)c2=O)c(F)c1C#N (stereo unspecified) | i | -15 | 1 | -18 | -11
Cc1cc(C)c(NC(=O)COC(=O)c2cccc3c2C(=O)c2ccccc2C3=O)c(C)c1 | 1 | -2 | -1 | -7 | -13
COc1ccc(OC)c(-c2ccc(=O)n(CC(=O)O)n2)c1 | · | · | · | -10 | ·
COC(=O)c1ccc(CSc2nc(C)cc(C(F)(F)F)n2)cc1 | · | · | · | 38* | ·
COC(=O)c1ccc(C(=O)NCCn2nc(-c3ccccn3)c3c2CCCC3)cc1 | · | · | · | -13 | ·
COc1ccc(C(=O)Nc2cccc(C(=O)NCc3ccccc3)c2)cc1 | 0 | -23 | -3 | -11 | 16
COc1ccc(-c2nc(C#N)c(N3CCOCC3)o2)cc1 | · | · | · | 54* | ·
Cn1nc(CNS(=O)(=O)c2ccc(C(F)(F)F)cc2)cc1-c1ccco1 | · | · | · | -5 | ·
O=C(Cn1c(=O)oc2ccccc21)Nc1ccc(S(=O)(=O)N2CCCCC2)cc1 | 0 | 9 | 1 | -9 | 3
SMILES | BH1578 lux ind | PrP 5UTR inh | FadD28 binding | SSB-PriA inh | PrPC TRFRET
Nc1nonc1-n1nnc(C(=O)NN=Cc2ccc(OCc3cccc(Cl)c3)cc2)c1CN1CCCCC1 | · | · | · | -4 | ·
COC(=O)c1ccc(CSc2ncnc3c2cnn3-c2ccc(F)cc2)o1 | · | · | · | 2 | ·
COc1ccccc1NC(=S)NCCc1c[nH]c2ccccc12 | 0 | -2 | -3 | 45* | -3
COc1ccc(C(=O)Nc2cc(C(=O)N3CCC(C)CC3)cn(C)c2=O)c(OC)c1 | · | · | · | -14 | ·
CCC(=O)Nc1nnc(S(=O)(=O)N2CCCCCC2)s1 | 0 | -10 | -2 | 100* | 8
COc1ccc(C(=O)Nc2c(N)nc(SCC(=O)Nc3nccs3)[nH]c2=O)cc1OC | · | · | · | -17 | ·
CCCN1CCCc2cc(CCNC(=O)c3ccccc3C)ccc21 | · | · | · | 59* | ·
O=C1NC(=O)N(Cc2ccc(F)cc2)C(=O)/C1=C\c1ccoc1 | i | 5 | 11* | -6 | 0
O=C(c1ccc(Br)o1)N1CCN(c2ccc(-c3noc(C4CC4)n3)cn2)CC1 | · | · | · | -10 | ·
O=C(CN1C(=O)NC2(CCOc3ccccc32)C1=O)c1ccc(Br)cc1 (stereo unspecified) | -1 | -13 | 21* | -6 | -5

Bioassay records: PubChem BioAssay, several laboratories
